A selection: hits, their analogues and other compounds. The true share with any hit is near 6.3%.
ATXN2 expr inh: Primary qHTS for Inhibitors of ATXN expression; AID 1745845, 2022; Potency, µM (top dose mostly 57 µM), for inactives: at the top dose activity change, negative = inhibition, hits mostly inhibitors; HEK-293 ATXN2-luciferase reporter, luminescence, 24 h; 0.72% of 360,000 active; further: on the % scale 0 is the no-effect control and ±100 the full control effect; nearly all actives have a fitted effect of over 55% in size
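ATXN2-luciferase reporter cells (luciferase flanked by upstream and downstream ATXN2 gene portions) were treated 24 h at 37 °C with compounds at up to 57 uM. SteadyGlo luminescence gave expression; GF-AFC fluorescence gave viability.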
HepG2 tox: qHTS for Inhibitors of TGF-b: Cytotox Counterscreen | AID 588856, 2011 | Potency, µM (top dose mostly 46.1 µM), for the others: at the top dose activity change, negative = cytotoxicity, usual class: cytotoxic | 0.76% of 410,000 active | HepG2 CAGA-GFP viability, ATP luminescence, 18 h
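CellTiter-Glo luminescence gave cytotoxicity after 18 hours at 37 degrees C. The cells were HepG2 CAGA-GFP in 1% FBS DMEM, stimulated with 500 pg/mL TGF-beta after compound addition. %Activity was normalised to no-cell wells (complete cell-killing) and DMSO (no toxicity), and curves were fitted and classified.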
S2 tox: Viability Counterscreen for Primary qHTS for Inhibitors of ATXN expression; S2 cells (HEK-293 line with an ATXN2-luciferase reporter) viability, CellTiter-Fluor protease fluorescence, 24 h; 0.49% of 400,000 active; Potency, µM (titrated, usually from 56.7 µM), actives largely listed as cytotoxic; further: nearly all actives have a fitted effect of over 40% in size
Gal4-VP16 FLuc: VP16 counterscreen qHTS for inhibitors of ROR gamma transcriptional activity | Potency, µM (highest dose often 53.6 µM), for the others: at the top dose activity, negative = inhibition, actives largely listed as inhibitors | 3.5% of 310,000 active | Drosophila S2 Gal4-VP16 UAS-luciferase, luminescence, 20 h | AID 2546, 2010;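 further: Gal4-VP16 expression switched on by copper sulfate through the metallothionein promoter; on the % scale 0 is the no-effect control and ±100 the full control effect; nearly all actives have a fitted effect of over 50% in size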
RORgamma inh: qHTS for inhibitors of ROR gamma transcriptional activity; Potency, µM (doses to about 53.6 µM), for inactives: top-dose activity change, negative = inhibition, hits mostly inhibitors; Nuclear receptor ROR-gamma (Mus musculus), P51450; 5.4% of 310,000 active; Drosophila S2 Gal4-RORgamma UAS-luciferase reporter, 20 h; further: on the % scale 0 is the no-effect control and ±100 the full control effect; nearly all actives have a fitted effect of over 60% in size
Target sequence (P51450 whole entry, looked up, the tested form may be a part): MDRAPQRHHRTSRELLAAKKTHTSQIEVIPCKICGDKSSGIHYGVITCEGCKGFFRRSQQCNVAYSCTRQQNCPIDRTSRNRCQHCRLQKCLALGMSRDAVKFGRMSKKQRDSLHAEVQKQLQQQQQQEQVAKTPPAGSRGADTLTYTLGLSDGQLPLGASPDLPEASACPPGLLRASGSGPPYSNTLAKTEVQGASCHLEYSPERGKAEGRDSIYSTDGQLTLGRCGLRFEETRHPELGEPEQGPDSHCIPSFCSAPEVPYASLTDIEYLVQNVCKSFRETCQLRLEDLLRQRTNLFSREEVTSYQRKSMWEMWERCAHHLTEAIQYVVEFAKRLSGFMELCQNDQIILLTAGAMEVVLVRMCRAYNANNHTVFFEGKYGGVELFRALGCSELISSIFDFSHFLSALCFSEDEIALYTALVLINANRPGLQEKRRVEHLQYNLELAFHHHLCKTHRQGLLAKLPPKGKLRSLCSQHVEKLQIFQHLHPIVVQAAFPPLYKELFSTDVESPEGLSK
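Compounds are pin-transferred onto Drosophila Schneider cells expressing a copper-inducible Gal4–ROR gamma transactivation domain fusion. After 1 hr, copper sulfate is added to 700 uM final; luciferase is read 20 hr later.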
TGFb inhibitor: qHTS for Inhibitors of TGF-b | 1.2% of 410,000 active | HepG2 CAGA-GFP TGF-b/SMAD3 reporter, GFP fluorescence, 18 h; TGF-beta stimulated, 500 pg/mL final | Potency, µM (top dose mostly 46.1 µM), inactives show top-dose activity, negative = inhibition, actives largely listed as inhibitors; further: on the % scale 0 is the no-effect control and ±100 the full control effect; nearly all actives have a fitted effect of over 65% in size
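First, reporter cells (HEPG2 CAGA-GFP) rested 2 h at 37 degrees C. Next, compounds were pinned in and TGF-beta added to 500 pg/mL final. After 18 h, GFP was imaged per cell and summed per well.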
The depositor's hits bear a star; i = inactive; u = inconclusive; x = no result shown; ! = not confirmed by another sample; [ ] = another dose, or the depositor's remark. The call rests on the fitted dose curve; in most records, active means well fitted curve in the direction sought with a large enough effect; inconclusive means small, poorly fitted or top-dose-only effect, or another doubt; inactive means no such curve, though single readings can be large; an effect the other way counts as inactive or inconclusive. Potency means the concentration at half of the fitted maximal effect.

SMILES	ATXN2 expr inh	HepG2 tox	S2 tox	Gal4-VP16 FLuc	RORgamma inh	TGFb inhibitor
CCOc1ccc(CN2CCOc3ccc(C(O)c4cccnc4)cc3C2)cc1 (configuration not stated)	x	x	i	x	x	x
O=C(CSc1nnc2c3ccccc3c3ccccc3c2n1)Nc1ccccc1F	u	27%	14µM*	1%	u	0%
COc1cc2c(cc1NC(=O)COC(=O)C(CCSC)NC(=O)c1ccccc1Cl)oc1ccccc12 (configuration not stated)	62%	-11%	i	u	10µM*	-15%
Cc1cccc(NC(=O)C(Cc2ccccc2)NS(=O)(=O)c2ccc3c(c2)c(=O)n(C)c(=O)n3C)c1 (configuration not stated)	-20%	-3%	i	x	x	-23%
CCOc1ccc(N=Nc2ccc(N)cc2N)cc1	x	x	x	10µM*	8.9µM*	x
C/C(=C\c1ccccc1)C(=O)Nc1nccs1	21%[11.3 µM]	1%	i	u	6.3µM*	-4%
CC(=O)c1ccc(Nc2nc3ccccc3nc2-n2nc(C)cc2C)cc1	-1%	-12%	i	x	x	-23%
COc1ccccc1/C=C/C=N/n1c(-c2ccc(C)cc2)n[nH]c1=S	8%	-7%	i	2.8µM*	1.1µM*	-1%
CCCc1nc(C)c2c(=O)[nH]c(-c3cc(S(=O)(=O)N4CCN(CC)CC4)ccc3OCC)nn12	19µM*!	-45%	i	5%	19%	-11%
COC(=O)C[C@H](NC(=O)Cn1cnc2c(NCc3ccccc3)ncnc21)C(=O)OC	2%	4%	i	x	x	19%
CCn1c2ccccc2c2cc(/C=N/NC(=O)c3ccc(O)cc3)ccc21	u	10%	i	-19%	-2%	u
COC(=O)c1ccc(NC(=S)N2CCN(Cc3ccccc3)CC2)cc1	-1%	-10%	i	u	3%	-26%
COc1ccc(C(=O)c2ccc(N3CCOCC3)c([N+](=O)[O-])c2)cc1	-32%	-13%	u	-7%	2%	-8%
CCc1ccccc1NC(=S)NC1CC2CCC(C1)N2Cc1ccc(F)cc1 (configuration not stated)	-5%	-31%	i	u	7.1µM*	-2%
Fc1cccc(/C=N/Nc2nc3ccccc3[nH]2)c1	23%	-21%	i	u	10µM*	-25%
CC(O)(c1cccc(F)c1)c1nc(-c2cnc3ccccc3c2)cs1 (configuration not stated)	-1%	-54%	i	x	x	u
Fc1ccc(-[n+]2nc(Nc3ccccc3)sc2-c2c3ccccc3cc3ccccc23)cc1	25µM*	11µM*	11µM*	-18%	10µM*	11µM*
O=C(NCCN1C(=O)S/C(=C\c2ccc(Cl)c(Cl)c2)C1=O)c1cnccn1	2%	4%	i	5%	14%	18%
C=CCNC(=S)NNc1nc2c(c(=O)[nH]1)C1(CCCC1)Cc1ccccc1-2	-13%	-29%	i	3.2µM*	2.8µM*	u
COc1cc2c(cc1OC)C(C)N(C(=O)c1cc3c(s1)-c1c(C)cccc1OC3)CC2 (configuration not stated)	u	-33%	u	-4%	-14%	u
Cc1sc2nc(CN(C(=O)c3cccs3)C3CCCC3)[nH]c(=O)c2c1C	13%	-21%	i	u	11µM*	-18%
COc1ccc(C(=O)c2cn(Cc3ccc(F)cc3)c3ccc(C)cc3c2=O)cc1	u	-7%	18µM*	x	x	u
C[C@@H]1CC=C[C@H]2[C@H]1C(=O)N(Cc1ccccc1)[C@H]2c1ccc(C(F)(F)F)cc1	-17%	-22%	i	7%	u	22µM*
CC(=O)Nc1cc(-c2ccccc2)cn2c(-c3ccc(F)c(Cl)c3)cnc12	-5%	-38%	i	x	x	-9%
NC(=S)NN=C1c2ccccc2-c2cc(Br)ccc21	u	2%	u	x	x	2.8µM*
SMILES	ATXN2 expr inh	HepG2 tox	S2 tox	Gal4-VP16 FLuc	RORgamma inh	TGFb inhibitor
CCOc1ccccc1NC(=O)CCSc1nc2n[nH]c(C)c2c(=N)n1-c1ccccc1Cl	-30%	-25%	i	-7%	-22%	2%
S=c1[nH]nc(COc2ccccc2)n1Cc1ccccc1	-8%	1%	i	6.3µM*	1.6µM*	-18%
O=C(Cn1c(=O)n(Cc2ccc3c(c2)OCO3)c(=O)c2oc3ccccc3c21)Nc1ccccc1F	x	-2%	x	x	x	0%
CCS(=O)(=O)c1oc(-c2ccc(F)cc2)nc1S(=O)(=O)c1ccccc1	x	2.5µM*	x	x	x	x
CCOc1ccc(Br)cc1C1=NN(C(C)=O)C(c2ccc([N+](=O)[O-])s2)O1 (configuration not stated)	-6%	-99%	i	u	u	13µM*
CCOc1ccc(N=Nc2ccc(O)c3ncccc23)cc1	u	-16%	u	0.4µM*	0.28µM*	0%
Cc1nc2scc(C)n2c(=O)c1S(=O)(=O)Nc1cccc(C(F)(F)F)c1	-16%	-21%	i	x	x	-10%
COc1ccc(N(C(=O)Cc2cccs2)C(C(=O)NC2CCCC2)c2ccncc2)cc1OC (configuration not stated)	-7%	0%	i	-14%	-1%	18%
CN1CC(=O)NC1=NC(=O)C12CC3CC(CC(C3)C1)C2	-7%	-3%	i	4µM*	2.2µM*	-4%
COc1cc(Cl)c(NS(=O)(=O)c2ccc3c(c2)CC(C)N3C(=O)C2CCC2)c(OC)c1 (configuration not stated)	x	-24%	x	x	x	u
O=C(/C=C/c1ccccc1)c1ccc2c(c1)OCCCCO2	55%	-55%	i	u	u	-15%
CCC1(C2CCN(C(=O)c3ccc(C)c(C)c3)CC2)NC(=O)N(CCc2scnc2C)C1=O (configuration not stated)	x	x	i	x	x	x
COc1cccc(S(=O)(=O)Nc2ccc(C(=O)Nc3ccncc3)cc2)c1	-10%	-14%	i	1%	12%	u
CC(C)(C)c1ccc(OCc2ccc(C(=O)N/N=C/c3ccc(O)c(O)c3)cc2)cc1	u	-20%	u	16µM*	u	u
Cc1ccc(Nc2c3c(nc4ccccc24)CCC3)cc1F	0%	-56%	28µM*	x	x	u
COc1ccc(S(=O)(=O)N2CCC(n3c(C(F)(F)F)nc4cccnc43)CC2)cc1OC	0%	0%	i	x	x	3%

From PubChem
